A selection: hits, their analogues and other compounds. The true share with any hit is near 6.5%.
VACV mCherry inh: qHTS for Stage-Specific Inhibitors of Vaccinia Orthopoxvirus: mCherry Reporter Primary qHTS | Vaccinia virus mCherry reporter infection, fluorescence | Potency, µM (titrated, usually from 36.5 µM), most hits filed as inhibitors | hit rate 0.63% among 310,000 | AID 720579, 2013; calls by dose curve; tested in A549 cells; note: nearly all actives have a fitted effect of over 35% in size
HCMV inh: qHTS Assay for inhibitors of the human cytomegalovirus (HCMV) | hit rate 4.5% among 410,000 | activity change, negative = inhibition, % at 57.5 µM | HFF cells, HCMV-luciferase reporter, 72 h; stronger effect = lower value; in the data active = activity change below about -60%; inconclusive = no clear call, values can overlap the other calls; inactive = above about -39%
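Human foreskin fibroblasts infected with luciferase-reporter HCMV at MOI 1 PFU/cell, compounds at two doses. Luciferase measured 72 h post infection; normalized to buffer-only basal and Salinomycin (10uM) controls.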
MARV entry inh: qHTS for inhibitors of binding or entry into cells for Marburg Virus; hit rate 1.8% among 300,000; Marburg virus pseudotyped entry inhibition, cell reporter; Potency, µM (series often up to 37.8 µM), hits mostly inhibitors; calls by dose curve; tested in HEK293 cells
FMDV antiviral: High Throughput Screening for Foot and Mouth Disease Virus Antivirals | FMDV antiviral cell-based qHTS | Potency, µM (series often up to 57.9 µM), actives largely listed as inhibitors | hit rate 1.2% among 410,000 | AID 1159524, 2015; calls by dose curve; tested in HEK293T cells; note: read-out not given here; nearly all actives have a fitted effect of over 45% in size
Vaccinia Venus: qHTS for Stage-Specific Inhibitors of Vaccinia Orthopoxvirus: Venus Reporter Primary qHTS; Vaccinia virus Venus reporter expression, fluorescence; Potency, µM (highest dose often 36.5 µM), most hits filed as inhibitors; hit rate 0.46% among 330,000; AID 720580, 2013; calls by dose curve; tested in A549 cells; note: nearly all actives have a fitted effect of over 30% in size
LASV entry inh: qHTS for Inhibitors of binding or entry into cells for Lassa Virus | hit rate 1.2% among 300,000 | AID 540256, 2011 | Potency, µM (series often up to 37.9 µM), most hits filed as inhibitors | Lassa virus pseudotype entry inhibition, cell reporter; calls by dose curve; tested in HEK293 cells; note: nearly all actives have a fitted effect of over 50% in size
Hits are given with their value; . = inactive; ? = inconclusive; / = not tested or not shown; + = active, no number; ! = a repeat was not active.

SMILES	VACV mCherry inh	HCMV inh	MARV entry inh	FMDV antiviral	Vaccinia Venus	LASV entry inh
CCOc1ccc(/C=N/NC(=O)c2cc3c(OC)cccc3[nH]2)cc1	?	-63.1	?	.	?	?
CCN(C(=O)CSc1nnc(NCc2ccccc2)s1)C1CCS(=O)(=O)C1 (stereo unspecified)	/	-74	.	.	/	.
CC(=O)CC1(OC(C)=O)C(=O)N(C)c2ccccc21 (stereo unspecified)	.	-64	?	.	.	.
CN(c1ccccc1)S(=O)(=O)c1cccc(NC(=O)Nc2ccc(Cl)cc2C#N)c1	.	.	.	.	.	.
CNC(=O)c1c(NC(=O)c2ccc(S(=O)(=O)N3CCCC(C)C3)cc2)sc2c1CCC2 (stereo unspecified)	.	.	/	.	.	.
Cc1cccc(NC(=O)c2cccc(N3C(=O)C4C5C=CC(C6CC56)C4C3=O)c2)c1 (stereo unspecified)	.	.	?	16µM	.	.
Clc1ccc(-c2nnc(NC3=NCCCCC3)o2)cc1	/	?	1.64µM	.	/	?
O=C(Nc1ccc2nc3n(c(=O)c2c1)CCCC3)c1cccc([N+](=O)[O-])c1	.	.	.	.	.	.
COC(=O)C1=C(C)N=C2S[C@H](C)C(=O)N2[C@@H]1c1cccc(F)c1	/	/	.	/	/	/
COc1ccc(-c2nc3cc(NC(=O)Cc4ccc(Cl)cc4)ccc3o2)cc1OC	?	-94	/	.	?	?
COc1ccc(C)cc1N(C)C(=O)c1sc2nc3n(c(=O)c2c1C)CCCCC3	.	.	/	.	.	.
CCCCOC(=O)c1ccc(NC(=O)c2cc(-c3ccccc3)on2)cc1	.	.	.	.	.	.
O=C(c1ccco1)N(CC1CCCO1)c1nc(-c2ccccc2)cs1 (stereo unspecified)	/	-101	.	?	/	.
CCC12CN3CC(CC)(CN(C1)C3c1ccc(OCc3ccccc3)cc1)C2=O (stereo unspecified)	.	.	.	.	.	.
Cc1cccc(Nc2nnc(SCC(=O)NC(=O)Nc3ccc4c(c3)OCCO4)s2)c1	.	-96	?	.	.	?
Cc1cccc(C)c1OCC(O)CN1CCC(CN2C(=O)c3cccc4cccc(c34)C2=O)CC1 (stereo unspecified)	.	.	?	22µM	.	?
O=C(C[N+]1(CCc2ccccc2)CCOCC1)c1cccc([N+](=O)[O-])c1	.	/	/	/	.	/
Cc1ccc(NS(=O)(=O)c2ccc(NC(=O)c3cccc(NC(=O)C(C)C)c3)cc2)cc1	/	.	12.6µM	?	?	?
COc1ccc(C(=O)O/N=C(\N)c2ccccc2Cl)cc1OC	.	.	11µM	.	.	4.5µM
COc1ccc(C(=O)Nc2ccc(N3CCCCCC3)cc2)cc1S(=O)(=O)N1CCOCC1	/	-86	/	.	/	/
CCCCCC(=O)NC(=S)Nc1ccc(NC(=O)c2ccco2)cc1	.	?	.	.	.	.
Cc1c(O)ccc2c(CN(C)Cc3ccccc3)cc(=O)oc12	.	-67	12µM	.	.	?
Cc1ccc(F)cc1-c1cc(C(=O)NCc2cc(C(F)(F)F)cc(C(F)(F)F)c2)[nH]n1	.	.	/	.	.	/
Cc1cc(C)c2oc(-c3cccc(NC(=O)COc4ccc(Cl)cc4C)c3C)nc2c1	.	/	/	/	.	/
COc1ccc(CCNC(=O)CCc2c(C)c3cc4c(C)c(C)oc4cc3oc2=O)cc1OC	.	.	.	.	.	.
O=C(NCc1ccc(Cl)cc1)c1ccc(-c2ccccc2C(F)(F)F)o1	.	.	.	.	.	5.2µM
COc1cc(/C=N/N2C(=O)CSC2=S)cc(Br)c1O	.	.	.	.	.	16µM
COc1ccc(C(=O)OCC(=O)c2ccc(C3CCCCC3)cc2)cc1	.	?	?	?	.	2.24µM
C=CC[C@@H](CC(=O)N(CCO)Cc1ccccc1)C(=O)N[C@H](COC(=O)[C@H](CC=C)CC(=O)OC(C)(C)C)Cc1c[nH]c2ccccc12	?	.	/	.	.	/
Cc1c(C(=O)N(C)C2CCCCC2)sc2nc3ccc(N)cc3n12	/	/	/	.	/	/

Source: PubChem BioAssay
